# In PubChem BioAssay AID2685 (National Center for Advancing Translational Sciences (NCATS), 2010):
# Screen size: about 320,000 compounds; about 2,100 (0.66%) were called active. About 53% were inconclusive and are not listed. The call rests on the fitted dose curve; in most records, active means well fitted inhibition curve with a large enough effect in the signal ratio, with a control signal flat (not every such curve was filed as active); inconclusive means small, poorly fitted or top-dose-only effect, or effect the other way, or a change in a side signal; inactive means flat fitted curve, though single readings scatter; the % refers to the signal ratio. The sample as a whole holds a higher share of actives than the screen did.
# Assay: qHTS Assay for Lipid Storage Modulators in Drosophila S3 Cells;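 on cell number change: cells counted by Cell Tracker Red CMTPX staining in the red channel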; on lipid storage change, negative = inhibition: on the % scale 0 is the no-effect control and ±100 the full control effect
# Details: BODIPY lipid droplet fluorescence, 18-24 h, cells fed with added oleic acid; cell number change: measured here: cell count max response; series mostly up to 46.1 µM; lipid storage change, negative = inhibition: at the top concentration
# Method in brief: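 Laser-scanning cytometry quantifies lipid droplet accumulation (500–530 nm total intensity; droplet/cell object ratio) in oleic acid-fed (400 uM added) Drosophila S3 cells treated with a concentration series. 20 uM Triacsin C defined 100% inhibition.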
# Potency means the concentration at half of the fitted maximal effect.
Compound,cell number change [%],"lipid storage change, negative = inhibition",outcome,Potency
COc1ccccc1/C=C/C(=O)OCC(=O)NCc1ccco1,4.89,0.24% (inactive),–,–
Cc1cccc(NC(=O)NNC(=O)c2ccc(C)c([N+](=O)[O-])c2)c1,11.9,10.7% (inactive),–,–
COc1ccccc1/C=C/C(=O)c1ccc(Cl)cc1,1.97,–,–,4.61 µM (active)
Cc1cc2oc(=O)cc(CNc3ccccc3F)c2cc1O,-14.4,5.68% (inactive),–,–
Cc1c(NC(=O)c2ccc(N(C)S(=O)(=O)c3ccccc3)cc2)c(=O)n(-c2ccccc2)n1C,0.409,3.31% (inactive),–,–
Cc1ccc(S(=O)(=O)Nc2ccc(-n3cnnn3)cc2)c(C)c1,-8.9,–,–,0.58 µM (active)
CCOC(=O)c1nc(C)n(-c2ccc(Cl)cc2Cl)n1,–,–,inactive,–
Cc1cc(=O)[nH]c(SCC(=O)Nc2nc3c(s2)CCCC3)n1,12.9,–,inactive,–
O=S(=O)(c1ccccc1)N1CCN(C2CCN(Cc3ccccc3)CC2)CC1,9.59,2.03% (inactive),–,–
O=C(Nc1ccccc1C(=O)OC1CCOC1=O)c1ccco1 (stereo unspecified),2.86,–,inactive,–
CC(C)/C=N/Nc1nc2c(c(=O)n(C)c(=O)n2C)n1C,-4.59,-8.14% (inactive),–,–
Cc1nc2c(sc(=S)n2Cc2ccco2)c(=O)n1CC(=O)Nc1ccc(F)cc1,20.2,–,–,16.4 µM (active)
CC1CCN(C(=O)c2[nH]cnc2C(=O)N[C@@H](CCCCNC(=O)OC(C)(C)C)C(=O)OC(C)(C)C)CC1,-11.2,–,inactive,–
COc1cccc(-c2csc3nc[nH]c(=O)c23)c1,–,–,–,20.6 µM (active)
COc1ccc(S(=O)(=O)N2CCN(CC(=O)c3[nH]c(C)c(C(C)=O)c3C)CC2)cc1OC,3.31,–,inactive,–
CCC(=O)NC1(Cc2ccc(O)cc2)CCCCC1,-37.5,-26.5% (inactive),–,–
Cc1ccc(S(=O)(=O)N2CCC(C(=O)NCc3ccncc3)CC2)cc1,12.7,–,–,18.4 µM (active)
Cc1ccsc1C(=O)OCC(=O)NCCNC(=O)COC(=O)c1sccc1C,12.8,-4.96% [at 0.0737 µM] (inactive),–,–
Cc1c(OCC(=O)NCC2CCC(C(=O)O)CC2)ccc2c(-c3ccccc3)cc(=O)oc12 (stereo unspecified),0.647,6.37% (inactive),–,–
Cc1nonc1C(=O)N/N=C/c1cc2c(cc1Br)OCO2,13,–,inactive,–
COc1ccccc1/C=C/C(=O)OCC(=O)c1cc(C)n(C)c1C,-22.1,–,–,1.3 µM (active)
CCc1nnc(NC(=O)CSc2nnc(C)n2CC2CCCO2)s1 (stereo unspecified),6.32,22.4% (inactive),–,–

Compound,cell number change [%],"lipid storage change, negative = inhibition",outcome,Potency
CC(=O)c1nn(-c2ccccc2)cc1C(=O)c1cccc(Br)c1,-13.3,18.9% (inactive),–,–
CNC(=O)/C(C#N)=C\c1ccc(CNS(=O)(=O)c2ccc(Cl)cc2)o1,-11.3,-15.4% (inactive),–,–
CC(OC(=O)Cc1c(F)cccc1Cl)C(=O)NC1CCCCC1C (stereo unspecified),-24.1,–,–,16.4 µM (active)
CCN=C1S/C(=C\c2ccc(Sc3ccc(Cl)cc3)o2)C(=O)N1CC,-1.66,21.1% (inactive),–,–
O=C(Cc1ccc(F)cc1)NCCc1ccc(F)cc1,-3.73,0.497% (inactive),–,–
CCn1cc(CNC(=O)c2ccc(OC3CCN(Cc4ccccn4)CC3)cc2)cn1,-18.8,–,–,3.66 µM (active)
Cc1cc(C)cc(NC(=O)CSc2ncc(S(=O)(=O)c3ccccc3)c(=O)[nH]2)c1,4.62,6.14% (inactive),–,–
CC(=O)Nc1ccc(SC(C)C(=O)NC(N)=O)cc1 (stereo unspecified),-18.8,–,–,29.1 µM (active)
Cc1cc(C)c(C)c(S(=O)(=O)N2CCC(C(=O)N3CCCC3)CC2)c1C,0.752,-11% (inactive),–,–
Cc1ccnc(NS(=O)(=O)c2cccc([N+](=O)[O-])c2)c1,3.2,-5.01% (inactive),–,–
Cc1cc(C)cc(C(=O)N2CC(C)OC(C)C2)c1 (stereo unspecified),20.2,-3.57% (inactive),–,–
Cc1coc(=N)n1CC(=O)c1ccc(Cl)cc1,10.4,12.1% (inactive),–,–
CC(=O)Nc1ccc(SCC(=O)c2c(N)n(Cc3ccccc3)c(=O)n(C)c2=O)cc1,14.5,–,inactive,–
Cc1ccc(S(=O)(=O)N2CCC(C(=O)NCCc3ccccc3)CC2)cc1,-12.9,–,–,23.1 µM (active)
CC(=O)N(CCCN(C)C)Cc1ccccn1,6.64,-10.4% (inactive),–,–
COc1ccc(CSc2nncn2C)cc1[N+](=O)[O-],-11.4,18.5% (inactive),–,–
O=C1C2C3c4ccccc4C(c4ccccc43)C2C(=O)N1/N=C/c1cccc(O)c1 (stereo unspecified),9.29,3.58% (inactive),–,–
CC1CCN(C2(O)C(=O)Nc3ccc([N+](=O)[O-])cc32)CC1 (stereo unspecified),-1.63,19.6% (inactive),–,–
CNC(=O)c1ccccc1S(=O)(=O)c1ccccc1C#N,-5.1,4.63% (inactive),–,–
CC(=O)Nc1ccc(NC(=O)COC(=O)/C=C/c2ccc3c(c2)OCO3)cc1,-1.06,–,–,5.17 µM (active)
CCN(CC)c1nc(N)nc(NS(=O)(=O)c2ccc(Cl)cc2)n1,7.29,–,inactive,–
O=C(NCc1nnc(SCC(=O)N2CCc3ccccc32)o1)c1cccs1,-1.06,2.4% (inactive),–,–
